Data on 40 sequences can be found in the supplement of paper PMC6555819.

The test system of the first assay is RARb homodimer (NR concentration 270 nM). Description: PBM binding z-score (relative to random genomic background probes); higher = stronger binding; sequences stand for … in GC…GCGATTGACAGCGTAGAATGAAGG
In outline: (§1)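 Scanned fluorescence from custom Agilent 4×180K protein-binding microarrays was regression-normalized. Binding z-scores use random background probes as reference. Ligand-free nuclear receptor dimers were incubated on the arrays for 1 h and detected with antibodies against each partner (one per run).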
CTCGAAAGGTCGGTCGAGGTGAGTATACGGATAA had a PBM binding z-score of 2.4.

On to CAAACTAGGTCACCGGAAGGACAAAGTCCGCATG, for which the PBM binding z-score stood at 4.21.

For AGAACGAGCGCAATGAGTTGATAGCACGGGTGGC, the PBM binding z-score was -0.96.

TCCATTAGTTGATTAGGGCAACCGAAACAGCGGA: the PBM binding z-score stood at 0.875.

For the sequence CCGACTGGGGCAAAGGTTACTATACTCAGTACGA, the PBM binding z-score turned out to be 1.74.

Regarding ACTAGCATGCCAAGTTTGGGTCACTCAAACAAAG, the PBM binding z-score is 1.71.

CCAAGTTGGTCAAGGTCACACACGCTATAGGTAC yielded a PBM binding z-score of 4.47.

With CGTCCAAGGTCAAGGTAAGTGAAAGAGACTCGAA, the PBM binding z-score was determined as 4.02.

ATCTCTAGGTAACAAGTTCAGGGAAAGAGAGGAC showed a PBM binding z-score of 1.98.

CCGACTGCGGCAAAGGTTACCATACTCAGTACGA: the PBM binding z-score was 2.07.

AGAATGACGTTATACGTAGATCAGGGAAGAAAGT registered a PBM binding z-score of -0.508.

TCTAGTTGGTCAAAGGTCACACCCTCGAAATGCG returned a PBM binding z-score of 5.03.

Sequence GCAGACAGGTGAAACGTAGGTAACTCAGGGTGGC displayed a PBM binding z-score of 0.622.

In turn, ATCTCTATGTAACCAAGTTCAGTGAATGCCGAAC displayed a PBM binding z-score of 1.28.

With GCGGCTGGGGCAAAGCAGGTTACCATAAGGTTGG, the PBM binding z-score was found to be 1.19.

In turn, ACTACTAGTTGAGACGAGGGCAACCGATAGGTTG came in with a PBM binding z-score of 1.18.

In the case of CGAACTAGGTCATTAACAGGACAGTGAATAGTAA, the PBM binding z-score was 2.34.

AGAGTGAGGTTAAGATCAGGGAAACAGAATACAT came in with a PBM binding z-score of 1.46.

The subject of another assay is RARg:RXRa (NR concentration 270 nM, RXRa partner concentration 90 nM). The description is as above. The essentials:
as §1
CCTCCTGGGCCACGAAAGGTCATTGATTCAGTGA had a PBM binding z-score of 4.7.

With CCTTACGGGTCACAAGGTTATAGCACGACGAGCG, the PBM binding z-score turned out to be 5.7.

In turn, GCTGCTAAGTCAACTGATGGTCAGCTAAAGCTCG yielded a PBM binding z-score of 0.204.

CCGACTGGGGCAAAGGGTACCATACTCAGTACGA returned a PBM binding z-score of 0.946.

Take CCTAGTTGGTCTAGGTCACACACGCTATAGGTAC: the PBM binding z-score was 2.36.

As to ATCTCTAGTTAACAAGTTCAGTGAAAGAGAGGAC, the PBM binding z-score was found to be 1.07.

On to ATTCAAAGTTCACTAGGTAACGTAAGATTCAGCT, for which the PBM binding z-score was 4.48.

In turn, ACAGACAGATGATGAAGGTAACTCAGGCTATCAT showed a PBM binding z-score of 0.199.

Regarding TCTTGTTGATCAACAGGAGGTTAAGAAAGATCGA, the PBM binding z-score is 0.304.

In the case of ACTAGTTGGTCAGCTGAGGTCAGACACAATTCGG, the PBM binding z-score is 2.85.

The sequence ACTATTAGTTAAGACGAGGGCAACCGATAGGTTG showed a PBM binding z-score of 0.59.

For TCTGCTAGGTCAAGGATGGTCAGCTAATCTGCTA, the PBM binding z-score is 3.97.

For the sequence TAGCTTAGGTCATGGGCCAGTATACCACGCGAAC, the PBM binding z-score was 4.31.

The sequence CCTTACGGGCCACTCCAGGTTATAGCATCGGAGT gave a PBM binding z-score of 0.099.

The sequence TCATATAGGTAAACAGGTCAAAGTCCGTAAGTTA came in with a PBM binding z-score of 3.2.

On to AGTCAAACTTCATCTAGGTAACGTAAGATATGCT, for which the PBM binding z-score was -0.19.

ATCTCTAGGCAAAGTTCAGTGAAAGATCGATAGA: the PBM binding z-score came to 1.79.

As to ATGTCTAGGTAAAAGTTCAGTGAATCCCGAGGAT, the PBM binding z-score worked out at 1.91.

Sequence TCTATTAGTTAAAGGGCAACCGACGAGTCCGTTT returned a PBM binding z-score of 1.22.

Regarding CCTACTGGTCCACGAAAGGTCATTGATTCAGTGA, the PBM binding z-score is 4.79.

The sequence ACTCGGAGGACAAAGGTCAGAGTTACGCCAGTGA came in with a PBM binding z-score of 5.86.

CCGAGTAGGTTATGTGGCATTCAGGCAACGGTGA: the PBM binding z-score amounted to 0.273.

For the sequence CTCGAAAGGTCGGTCGAGGTGAGTATACGGATAA, the PBM binding z-score stood at 3.1.

CAAACTAGGTCACCGGAAGGACAAAGTCCGCATG returned a PBM binding z-score of 6.38.

The sequence AGAACGAGCGCAATGAGTTGATAGCACGGGTGGC came in with a PBM binding z-score of -0.134.

The sequence TCCATTAGTTGATTAGGGCAACCGAAACAGCGGA gave a PBM binding z-score of 0.57.

Turning to CCGACTGGGGCAAAGGTTACTATACTCAGTACGA, the PBM binding z-score was determined as 2.75.

As to ACTAGCATGCCAAGTTTGGGTCACTCAAACAAAG, the PBM binding z-score was determined as 1.43.

CCAAGTTGGTCAAGGTCACACACGCTATAGGTAC gave a PBM binding z-score of 5.04.

Take CGTCCAAGGTCAAGGTAAGTGAAAGAGACTCGAA: the PBM binding z-score amounted to 6.03.

As for ATCTCTAGGTAACAAGTTCAGGGAAAGAGAGGAC, the PBM binding z-score turned out to be 1.77.

The sequence CCGACTGCGGCAAAGGTTACCATACTCAGTACGA yielded a PBM binding z-score of 1.43.

The sequence AGAATGACGTTATACGTAGATCAGGGAAGAAAGT came in with a PBM binding z-score of -0.123.

As to TCTAGTTGGTCAAAGGTCACACCCTCGAAATGCG, the PBM binding z-score came out at 6.9.

GCAGACAGGTGAAACGTAGGTAACTCAGGGTGGC: the PBM binding z-score was found to be 0.956.

Consider ATCTCTATGTAACCAAGTTCAGTGAATGCCGAAC, for which the PBM binding z-score was found to be 0.518.

With GCGGCTGGGGCAAAGCAGGTTACCATAAGGTTGG, the PBM binding z-score was found to be 0.368.

Consider ACTACTAGTTGAGACGAGGGCAACCGATAGGTTG, for which the PBM binding z-score came out at 0.816.

CGAACTAGGTCATTAACAGGACAGTGAATAGTAA: the PBM binding z-score is 4.13.

AGAGTGAGGTTAAGATCAGGGAAACAGAATACAT yielded a PBM binding z-score of 2.28.

The test system of a further assay is RARg homodimer (NR concentration 270 nM). The description is as above. The essentials: as §1
As for CCTCCTGGGCCACGAAAGGTCATTGATTCAGTGA, the PBM binding z-score came to 4.3.

Sequence CCTTACGGGTCACAAGGTTATAGCACGACGAGCG registered a PBM binding z-score of 4.75.

GCTGCTAAGTCAACTGATGGTCAGCTAAAGCTCG showed a PBM binding z-score of -0.211.

On to CCGACTGGGGCAAAGGGTACCATACTCAGTACGA, for which the PBM binding z-score is 0.506.

CCTAGTTGGTCTAGGTCACACACGCTATAGGTAC showed a PBM binding z-score of 2.69.

As to ATCTCTAGTTAACAAGTTCAGTGAAAGAGAGGAC, the PBM binding z-score was determined as 1.06.

With ATTCAAAGTTCACTAGGTAACGTAAGATTCAGCT, the PBM binding z-score amounted to 5.35.

ACAGACAGATGATGAAGGTAACTCAGGCTATCAT returned a PBM binding z-score of 0.513.

The sequence TCTTGTTGATCAACAGGAGGTTAAGAAAGATCGA had a PBM binding z-score of 0.198.

For ACTAGTTGGTCAGCTGAGGTCAGACACAATTCGG, the PBM binding z-score came to 3.57.

Turning to ACTATTAGTTAAGACGAGGGCAACCGATAGGTTG, the PBM binding z-score turned out to be 0.902.

For TCTGCTAGGTCAAGGATGGTCAGCTAATCTGCTA, the PBM binding z-score was found to be 4.85.

Take TAGCTTAGGTCATGGGCCAGTATACCACGCGAAC: the PBM binding z-score was found to be 4.67.

As to CCTTACGGGCCACTCCAGGTTATAGCATCGGAGT, the PBM binding z-score was determined as 0.515.

TCATATAGGTAAACAGGTCAAAGTCCGTAAGTTA yielded a PBM binding z-score of 2.4.

With AGTCAAACTTCATCTAGGTAACGTAAGATATGCT, the PBM binding z-score was 0.544.

Consider ATCTCTAGGCAAAGTTCAGTGAAAGATCGATAGA, for which the PBM binding z-score turned out to be 2.42.

With ATGTCTAGGTAAAAGTTCAGTGAATCCCGAGGAT, the PBM binding z-score was found to be 1.91.

TCTATTAGTTAAAGGGCAACCGACGAGTCCGTTT displayed a PBM binding z-score of 1.42.

Sequence CCTACTGGTCCACGAAAGGTCATTGATTCAGTGA returned a PBM binding z-score of 4.43.

For ACTCGGAGGACAAAGGTCAGAGTTACGCCAGTGA, the PBM binding z-score came to 4.91.

For the sequence CCGAGTAGGTTATGTGGCATTCAGGCAACGGTGA, the PBM binding z-score amounted to 0.223.

Consider CTCGAAAGGTCGGTCGAGGTGAGTATACGGATAA, for which the PBM binding z-score came out at 3.3.

In the case of CAAACTAGGTCACCGGAAGGACAAAGTCCGCATG, the PBM binding z-score worked out at 6.15.

As for AGAACGAGCGCAATGAGTTGATAGCACGGGTGGC, the PBM binding z-score is -0.287.

The sequence TCCATTAGTTGATTAGGGCAACCGAAACAGCGGA displayed a PBM binding z-score of 0.556.

CCGACTGGGGCAAAGGTTACTATACTCAGTACGA returned a PBM binding z-score of 1.37.

ACTAGCATGCCAAGTTTGGGTCACTCAAACAAAG yielded a PBM binding z-score of 0.744.

The sequence CCAAGTTGGTCAAGGTCACACACGCTATAGGTAC had a PBM binding z-score of 5.36.

The sequence CGTCCAAGGTCAAGGTAAGTGAAAGAGACTCGAA gave a PBM binding z-score of 7.08.

ATCTCTAGGTAACAAGTTCAGGGAAAGAGAGGAC came in with a PBM binding z-score of 1.62.

Regarding CCGACTGCGGCAAAGGTTACCATACTCAGTACGA, the PBM binding z-score came to 1.07.

Sequence AGAATGACGTTATACGTAGATCAGGGAAGAAAGT returned a PBM binding z-score of 0.109.

In turn, TCTAGTTGGTCAAAGGTCACACCCTCGAAATGCG yielded a PBM binding z-score of 6.12.

For GCAGACAGGTGAAACGTAGGTAACTCAGGGTGGC, the PBM binding z-score came out at 0.393.

The sequence ATCTCTATGTAACCAAGTTCAGTGAATGCCGAAC came in with a PBM binding z-score of 0.659.

Regarding GCGGCTGGGGCAAAGCAGGTTACCATAAGGTTGG, the PBM binding z-score worked out at 0.921.

ACTACTAGTTGAGACGAGGGCAACCGATAGGTTG registered a PBM binding z-score of 0.767.

CGAACTAGGTCATTAACAGGACAGTGAATAGTAA had a PBM binding z-score of 4.05.

In turn, AGAGTGAGGTTAAGATCAGGGAAACAGAATACAT had a PBM binding z-score of 1.68.
